tim10-1 inh – inhibits growth of tim10-1 mutant yeast; inhibition, % at 20 µM; 330,000 compounds, 2.2% hits; S. cerevisiae tim10-1 ts strain growth, BacTiter-Glo, 24 h;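 active = inhibition of at least 40%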;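 also: mutant grown at 25 °C; 0% = DMSO wells with yeast and 100% = wells holding no yeast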
Mdm2 MdmX PPI – human Mdm2/MdmX binding inhibition | SaOS-2 split-luciferase Mdm2/MdmX complementation, luminescence | 330,000 compounds, 3% hits | inhibition, % at 8 µM | O15151+Q00987;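 active = inhibition of at least 50% at 8 µM in the primary screen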
Target sequence (O15151 whole entry, looked up): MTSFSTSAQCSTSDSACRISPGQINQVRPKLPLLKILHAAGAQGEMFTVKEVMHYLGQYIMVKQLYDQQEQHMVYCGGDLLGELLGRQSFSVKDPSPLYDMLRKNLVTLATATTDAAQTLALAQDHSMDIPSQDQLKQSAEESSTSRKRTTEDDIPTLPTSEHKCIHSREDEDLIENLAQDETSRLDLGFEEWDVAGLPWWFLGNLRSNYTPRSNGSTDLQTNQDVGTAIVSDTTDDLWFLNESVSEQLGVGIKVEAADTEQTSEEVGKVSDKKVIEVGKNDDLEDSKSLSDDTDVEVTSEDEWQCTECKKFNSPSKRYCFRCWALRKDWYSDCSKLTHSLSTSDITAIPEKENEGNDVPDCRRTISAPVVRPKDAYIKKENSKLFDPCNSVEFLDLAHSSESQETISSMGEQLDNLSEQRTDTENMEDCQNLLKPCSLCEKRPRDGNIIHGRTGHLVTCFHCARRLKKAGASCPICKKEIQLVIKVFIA
Target sequence (Q00987 whole entry, looked up): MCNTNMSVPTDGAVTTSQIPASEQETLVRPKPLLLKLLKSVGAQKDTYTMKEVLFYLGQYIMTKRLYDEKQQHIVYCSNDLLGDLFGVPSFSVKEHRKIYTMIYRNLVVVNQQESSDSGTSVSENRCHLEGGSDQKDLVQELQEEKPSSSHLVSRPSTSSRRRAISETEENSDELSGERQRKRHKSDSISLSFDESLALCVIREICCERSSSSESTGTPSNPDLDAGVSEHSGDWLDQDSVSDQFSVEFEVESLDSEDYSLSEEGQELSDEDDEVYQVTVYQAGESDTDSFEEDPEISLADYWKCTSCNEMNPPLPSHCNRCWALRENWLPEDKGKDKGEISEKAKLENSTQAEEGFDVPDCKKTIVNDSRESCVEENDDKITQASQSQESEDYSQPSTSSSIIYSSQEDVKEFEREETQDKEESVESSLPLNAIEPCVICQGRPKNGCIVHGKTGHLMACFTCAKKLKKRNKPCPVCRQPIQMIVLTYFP
TIM10 inh – TIM10 yeast growth inhibition | S. cerevisiae TIM10 strain growth, BacTiter-Glo luminescence, 24 h | inhibition, % at 10 µM | 330,000 compounds, 1.4% hits;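 active = inhibition of 40% or more at the single tested concentration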;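 also: wild-type TIM10 isogenic control strain grown at permissive 25 °C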
MPTP inh – inhibitors of mitochondrial permeability transition pore. isolated mouse mitochondria, Ca2+ swelling absorbance, 30 min. inhibition, % at 10 µM. 360,000 compounds, 1.4% hits;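 active = inhibition of 50% or more, scaled per plate between neutral and stimulator controls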;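 also: 0% = DMSO wells given calcium and 100% = 1 mM EGTA wells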
tim23-1 inh – inhibits growth of tim23-1 mutant yeast; S. cerevisiae tim23-1 growth, BacTiter-Glo luminescence, 24 h; inhibition, % at 20 µM; 330,000 compounds, 1.3% hits; AID 463212;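 active = growth inhibition of the mutant yeast at or above 50%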;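 also: temperature-sensitive mutant grown at 25 °C; plate controls were DMSO-treated mutant yeast for no effect and medium wells lacking yeast for full effect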
Mdm2-MdmX conf – human Mdm2/MdmX binding inhibition, confirmed; 10,000 compounds, 55% hits; inhibition, % at 8 µM; luminescent assay; shares compounds with Mdm2 MdmX PPI; in the data active = inhibition above about 40%
Full FLuc ctr – counter-screen for Mdm2/MdmX inhibitors: full-length luciferase; shares compounds with Mdm2 MdmX PPI; SaOS-2 full-length luciferase counterscreen, luminescence; inhibition, % at 8 µM; 6,200 compounds, 77% hits; AID 504607;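 active = mean inhibition at 8 µM reaching about 37%, which flags the compound as non-specific, limit read from the data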;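 also: p53-null SaOS-2 cells with luciferase driven by a doxycycline-inducible promoter; compound on cells about two nights before reading with doxycycline added after day one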
Starred values were filed as active, the others as inactive; . = no result shown. Rows were chosen to be rich in hits. Some 6.3% of all compounds tested hit in one or more screens of this group.

SMILES	tim10-1 inh	Mdm2 MdmX PPI	TIM10 inh	MPTP inh	tim23-1 inh	Mdm2-MdmX conf	Full FLuc ctr
O=S(=O)(c1ccc(Br)cc1F)N1CCCCC1CCO (centres undefined)	.	.	.	-2	.	.	.
COC(=O)N/N=C/c1ccc(-c2cc(Cl)ccc2Cl)o1	18	-16	27	0	26	.	.
COc1ccc(C(=O)N=C2SC3CS(=O)(=O)CC3N2Cc2ccc(F)cc2)cc1 (centres undefined)	12	51*	-10	1	3	41*	65*
FC(F)(F)c1cccc(Sc2nc(-c3ccccc3)nnc2C(F)(F)F)c1	40	55*	15	22	22	17	.
O=C(Nc1ccc(Cl)cc1)OCCN1CCOCC1	.	.	.	0	.	.	.
CCOc1cc2nc(-c3ccc(OC)c(OC)c3)nc(N3CCOCC3)c2cc1OC	20	53*	17	.	23	45*	83*
CCOC(=O)C(C(C)=O)c1c(Br)c(O)c(O)c2c(C(=O)c3ccc(C)cc3)coc12 (centres undefined)	2	64*	24	4	30	60*	47*
O=C1CSC(=S)N1Cc1cccnc1	17	94*	11	2	-11	80*	50*
COc1cc(/C=C2\CC/C(=C\c3cc(OC)c(O)c(OC)c3)C2=O)cc(OC)c1O	24	97*	-14	14	10	62*	26
Clc1ccc(CSc2nnc(-c3ccc4c(c3)OCO4)o2)cc1	15	3	20	-2	37	.	.
CCOC(=O)c1ccc(Nc2nc(=O)c3cccnc3s2)cc1	15	71*	-1	0	4	41*	73*
COc1ccc(/C=C/C(=O)OCC(=O)Nc2cc3oc4ccccc4c3cc2OC)cc1	0	82*	-22	.	2	-17	.
O=C(CSCc1cnn(-c2ccccc2)c1-n1cccc1)NCc1ccc2c(c1)OCO2	.	.	.	6	.	.	.
O=C(Nc1c2c(nn1-c1ccccc1)CS(=O)(=O)C2)c1ccc(Br)o1	.	.	.	1	.	.	.
CCOC(=O)C(C)(C)N(Cc1cccc(C)c1)S(=O)(=O)c1ccc(Cl)c([N+](=O)[O-])c1	27	57*	27	3	26	16	.
Cc1nnc2n(-c3ccccc3)c(=O)c3c4c(sc3n12)COC(C(C)C)C4 (centres undefined)	-1	28	9	-6	-11	.	.
CC(C)(C)n1nnnc1C(CCc1ccccc1)N1CCN(C/C=C/c2ccccc2)CC1 (centres undefined)	.	.	.	10	.	.	.
COc1ccc(C(=O)N(C)CCCC2CCCC2)cc1OC1CCN(C(C)=O)CC1	-7	2	13	-2	2	.	.
CSCCC(NS(=O)(=O)Cc1ccccc1)C(=O)NNc1ccccc1 (centres undefined)	.	.	.	-2	.	.	.
COc1ccc(-c2ccc([C@H]3[C@@H]4C=CCC[C@@]4(C)C(=O)N3Cc3ccccc3)c(F)c2)cc1OC	2	63*	6	-1	-3	22	.
COc1ccc(-c2cc(CNc3nc(NC(C)C)nc4cc(-c5ccccc5)sc34)on2)cc1	.	.	.	6	.	.	.
CC(C)c1ccc(OCC(O)CNC(C)c2ccccc2)cc1 (centres undefined)	13	52*	11	2	10	23	.
CCN(CC)CCN(Cc1cc2ccc(C)c(C)c2[nH]c1=O)C(=S)NCc1ccco1	18	88*	10	0	7	54*	82*
Cc1cc(NC(=O)c2ccc(F)cc2F)n(-c2nc3ccccc3[nH]2)n1	31	66*	-21	1	-11	40	30
COc1cc(C(CCN2CCOCC2)c2c(OC)cc(OC)c3c(C)cc(=O)oc23)cc(OC)c1OC (centres undefined)	2	20	4	0	1	.	.
SMILES	tim10-1 inh	Mdm2 MdmX PPI	TIM10 inh	MPTP inh	tim23-1 inh	Mdm2-MdmX conf	Full FLuc ctr
CC1(C(=O)Nc2ccc3ccccc3c2)CCC(=O)N1CCCn1ccnc1 (centres undefined)	.	.	.	0	.	.	.
O=C(CSc1nnc(-c2cccs2)n1-c1ccccc1)Nc1ccccc1	-12	69*	-13	-3	-16	8	.
CC1(C(=O)Nc2ccc(Cl)c(C(F)(F)F)c2)Cc2c(-c3ccc(C(N)=O)cc3)ccnc2O1 (centres undefined)	.	.	.	-1	.	.	.
CCCCCc1cc(=O)oc2c(C(CCN3CCCC3)c3cc(OC)c(OC)c(OC)c3)c(OC)cc(OC)c12 (centres undefined)	2	100*	4	-3	11	62*	39*
COC(=O)/C(=C\Nc1ccc(Cl)cc1Cl)NC(=O)c1ccc(OC)cc1	17	52*	-2	1	38	43*	70*
COc1ccc(CC(=O)NCc2nn(-c3ccccc3)nc2C)cc1OC	-6	-11	3	-1	20	.	.
Nc1ncnc(N2CCc3ccccc32)c1[N+](=O)[O-]	-4	82*	0	0	1	85*	52*
Cc1n[nH]c(=S)n1/N=C/c1ccc(-c2ccc(Cl)cc2)o1	10	94*	10	3	12	-3	.
Cc1oc(-c2ccccc2Cl)nc1CSCC(=O)N1CCCC1	26	78*	27	1	19	84*	26
CC(C)CC(=O)c1c(O)c(C=O)c(O)c2c1O[C@@]1(C)[C@@H](C2)C[C@H]2C[C@@H]1C2(C)C	11	59*	9	1	16	-3	.
O=S(=O)(c1ccc(Cl)cc1)N1CCN(Cc2ccc(O)c3ncccc23)CC1	14	77*	-10	20	28	67*	25
O=C(Nc1ccc(F)cc1)c1cc(-c2ccccn2)nc2c(Cl)cccc12	-13	60*	-13	2	-8	46*	62*
CCOc1ccc(OCc2cccc(C(=O)O)c2)cc1	23	61*	19	-1	9	94*	7
COc1ccc(-c2csc(NC(=S)NC(=O)c3ccc(S(=O)(=O)N(C)C)cc3)n2)cc1OC	-9	70*	-17	1	-2	23	.
COc1ccccc1-c1csc(C(O)c2ccc(F)cc2)n1 (centres undefined)	.	.	.	1	.	.	.
CCCCn1c(SCc2c(C)noc2C)nc2cc(S(N)(=O)=O)ccc21	-12	75*	-16	-1	5	60*	62*
O=C(CSc1nnc(-c2cccnc2)n1-c1ccccc1)Nc1ccccc1	1	50*	6	-2	13	17	.
CSc1ncc(Cl)c(C(=O)Nc2nnc(SC)s2)n1	1	12	-3	-1	23	.	.
Cc1cccc(C)c1NC(=O)CN1CCN(CCCC(c2ccc(F)cc2)c2ccc(F)cc2)CC1	11	60*	24	4	31	44*	74*

Source: PubChem (Sanford-Burnham Center for Chemical Genomics)
